CF NFkB block = inhibitors of PAF-induced NF-kB signaling, primary screen, cell-based, GFP fluorescence, uHTS; KKLEB NF-kB-GFP reporter, GFP fluorescence overnight; inhibition, % at 5 µM; 360,000 tested, 0.86% active; AID 588850, 2011;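 active means at least 50% inhibition at 5 µM, scaled per plate between neutral and stimulator controls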;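 further: PAF is a Pseudomonas aeruginosa culture filtrate used as stimulus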
PPC-1+TRAIL kill = compounds killing PPC-1 cancer cells with TRAIL present, primary screen, TRAIL potentiator project, ATPLite luminescence, uHTS. 220,000 tested, 0.41% active. cell killing (% activity), % at 4 µM or 5 µM. PPC-1 cells + TRAIL, ATPLite viability luminescence. AID 1443, 2008;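 active means cell killing above 50% in the first pass at 4 µM, then a duplicate retest at 5 µM averaging 50% or more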
iPSC survival up = enhancers of single-cell hiPSC survival, primary screen, ATPlite luminescence | 100% = ROCK inhibitor wells, 0% = DMSO | survival enhancement, % at 20 µM | 360,000 tested, 0.044% active | AID 602274, 2012; in the data active means survival enhancement above about 18%;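 further: cells exposed to compounds for 16 hours before the ATP read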
C8 TRAIL sens = viability loss with TRAIL in NB7+C8 cells, primary screen, TRAIL sensitizer project, cell-based, ATPlite luminescence; inhibition (viability loss, TRAIL sensitization), % at 10 µM; 360,000 tested, 1% active;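 active means compounds causing at least 50% loss of cell viability in the single-dose screen, relative to plate controls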
KKLEB cytotox = cytotoxicity in KKLEB CF airway cells, primary screen, cytotoxicity control for CF NF-kB inhibitor project, cell-based, uHTS, fluorescence assay plates. KKLEB CF airway cells viability, ATPlite luminescence, overnight; stronger effect = lower value; cells stimulated with P. aeruginosa culture filtrate. activity change (cytotoxicity), % at 5 µM. 360,000 tested, 0.36% active;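 active means corrected activity change at or below -50% at 5 µM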
HIF-2a inh = HIF-2a reporter inhibitors, primary screen, luminescence, 786-0 RCC cells. 786-0 RCC cells HIF-2a reporter, luciferase luminescence, overnight. inhibition, % at 18.8 µM. 360,000 tested, 0.72% active. AID 624352, 2012;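 active means inhibition of the luminescence signal of 40% or more relative to plate controls, in a single-dose primary screen at 18.75 µM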
Hits are given with their value; . = inactive; / = not tested or not shown; ! = a repeat was not active. Shown are actives, neighbours in structure and some others; about 2.2% of the full set was active somewhere.

SMILES	CF NFkB block	PPC-1+TRAIL kill	iPSC survival up	C8 TRAIL sens	KKLEB cytotox	HIF-2a inh
COc1ccc2cc(-c3cc(C(=O)OCC(=O)Nc4c(C)n(C)n(-c5ccccc5)c4=O)c4ccccc4n3)ccc2c1	.	92.4	.	96.9	.	.
C=C1CCC[C@]2(C)C[C@H]3OC(=O)C(CNC(CC)CO)[C@H]3CC12 (some centres undefined)	.	/	.	.	.	.
N#C/C(=C(/O)c1ccc([N+](=O)[O-])o1)c1nc2ccccc2[nH]1	94.0	.	.	.	.	.
COc1ccc(-c2nnc(SCC(=O)c3[nH]c(C)c(C(C)=O)c3C)o2)cc1	.	.	.	48	.	.
CS(=O)(=O)c1ccc(Cl)c(NC(=O)CSc2nc3ccccc3c(=O)n2Cc2ccco2)c1	.	/	.	.	-54	.
CCC(=O)N1CCc2cc(S(=O)(=O)NCCc3ccc(S(N)(=O)=O)cc3)ccc21	.	/	.	.	.	.
COc1ccc(-c2csc(/C(C#N)=C/Nc3ccc4c(c3)OCCO4)n2)cc1	62.1	.	.	.	-63.5	.
Cc1ccc(Nc2nc(CSc3nnc(-c4ccccc4)n3C)cs2)cc1	.	.	.	50	.	.
Clc1ccc(Nc2ncnc3ccc(Br)cc23)cc1	73.0	.	.	.	.	.
COC(=O)CSc1ncnc2scc(-c3ccccc3)c12	.	.	.	.	.	.
CCOc1ccc(OCCNCc2ccc(OC(C)C(=O)N(C)C)c(OCC)c2)cc1 (centres undefined)	.	/	.	.	.	.
CCOCCCNC(=O)/C(C#N)=C/c1ccccc1F	.	.	.	.	.	.
O=C(Nc1ccc(F)cc1)c1cc2ccccc2o1	.	/	.	.	.	.
CC(=O)OCC(=O)C1(O)CCC2C3CCC4CC(O)CCC4(C)C3C(=O)CC21C (centres undefined)	.	/	.	.	.	.
CCOCCn1c(C)c(C(=O)OCC)c2cc(O)c3ccccc3c21	.	/	.	.	.	.
Cc1cccc(NC(c2ccc(O)cc2)c2ccc3ccc(C)nc3c2O)n1 (centres undefined)	.	.	.	.	.	55
COc1ccc(/C=C2/SC(=O)N(CCC(=O)Nc3ccccc3)C2=O)cc1OC	60	.	.	.	-54	.
Cc1ccc(-n2c(SCc3ccc(C(=O)O)cc3)nnc2-c2ccncc2)cc1	.	.	.	.	.	.
O=C(CSc1c2c(nc3ccc(Cl)cc13)CCCC2)N1CCN(C(=O)c2ccco2)CC1	54	/	.	.	.	.
O=C(O)c1ccccc1Nc1cc(Cl)c2nonc2c1[N+](=O)[O-]	.	/	.	.	.	.
O=C1NC(=S)NC1=Cc1ccc(Cl)cc1Cl	.	/	.	.	.	.
Nc1ccc(-c2cnc(-c3ccc(N)cc3)nc2)cc1	.	.	.	73	.	.
CCC(C(=O)OCn1nnc2ccccc2c1=O)c1ccccc1 (centres undefined)	.	.	.	.	.	.
CC[N+](CC)(CC)CCOc1ccc(/C=C/c2ccccc2)cc1	53	/	.	.	.	.
O=[N+]([O-])c1ccc(S(=O)(=O)Nc2nnc(C(F)(F)F)s2)cc1	.	/	.	.	.	.
SMILES	CF NFkB block	PPC-1+TRAIL kill	iPSC survival up	C8 TRAIL sens	KKLEB cytotox	HIF-2a inh
C=CCN=c1scc(-c2ccccc2)n1/N=C/c1ccccn1	.	.	.	53!	.	.
Cc1nnc(NC(=O)CSc2ncnc3scc(-c4ccccc4)c23)s1	.	.	.	.	.	.
Cc1cn(C2CCCCC2)c(=O)n(-c2ccccc2)c1=O	.	/	.	.	.	.
Cc1ccc2nc(-c3ccc(SCC(=O)Nc4nnc(C)s4)nc3)[nH]c2c1	.	.	.	54	.	.
Cc1ccc(NC(=O)c2ccc3c(c2)OCCO3)cc1C	.	/	.	76	.	.
Cc1cccc(NC(=O)CN2CCN(CC(=O)Nc3cccc(C)c3)CC2)c1	.	.	.	.	-55	.
CC(=O)NCC(=O)NNC1CC(=O)N(c2cccc(Cl)c2)C1=O (centres undefined)	.	.	.	.	.	.

Assay outcomes as filed in PubChem BioAssay.
